Key:
CLCN5 = assay: pooled miR-30 sensor sort-seq; sequence = guide strand; settings: shRNA
CLDN16 = assay: as above; settings: shRNA

Sequence: TTTAACACATCCTTTTTGGTAA
- sensor-assay potency score (higher = more potent) (CLCN5): -0.176

Sequence: TTGAAATCATCATAGGTCCCTA
- sensor-assay potency score (higher = more potent) (CLCN5): -0.0127

Sequence: TTCCTGTATTTGTTGAAGCAGT
- sensor-assay potency score (higher = more potent) (CLCN5): -0.859

Sequence: TTTGTCTCTCTCTTCAAAGGTG
- sensor-assay potency score (higher = more potent) (CLCN5): -0.196

Sequence: AAATATATTGTGCAAAACCAAA
- sensor-assay potency score (higher = more potent) (CLDN16): -1.81

Sequence: TCAAACCAGCTAACGAACCTGA
- sensor-assay potency score (higher = more potent) (CLCN5): -0.258

Reference: the OligoGym collection
